Measured values published in PubChem BioAssay (Tox21).
Results filed as inconclusive are left out. Calls of active or inactive are those of the source. Calls follow the shape of the dose curve; as a rule, active = well fitted cell-killing curve with a large enough effect in the repeat runs; inconclusive = weak or mixed curves; inactive = flat fitted curve, though single readings scatter.

Assay: qHTS RealTime-Glo MT Cell Viability Assay in HepG2 cells - 8 hour (AID 1224873); also: nearly all actives have a fitted effect of over 55% in size
Settings: RealTime-Glo luminescence; series mostly up to 76.8 µM
Method in brief: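 HepG2 cells (600/well) mixed with RealTime-Glo MT reagent, settled 5 h at 37 C/5% CO2 before compound addition. Nonlytic NanoLuc luminescence from viable-cell prosubstrate reduction read repeatedly during 40 h treatment at 37 C.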
% is scaled to controls: 0 for no effect and ±100 for the full control effect.

Row | SMILES | outcome | viability change, negative = cytotoxic
1 | CCCCCCCCc1ccc(S(=O)(=O)O)cc1 | inactive | –
2 | CC1=C(CC(=O)O)c2cc(F)ccc2/C1=C\c1ccc(S(C)(=O)=O)cc1 | inactive | –
3 | CC(C)NCC(O)COc1ccc(CCOCC2CC2)cc1 (configuration not stated) | inactive | –
4 | C1CCOC1 | inactive | –
5 | C=O | inactive | –
6 | COc1nc(C)nc(NC(=O)NS(=O)(=O)c2ccccc2OCCCl)n1 | inactive | –
7 | O=C(O)[C@@H]1CSCN1 | inactive | –
8 | O=C(O)[C@@H](O)[C@H](O)[C@H](O)[C@@H](O)C(=O)O | inactive | –
9 | CN1CCN(C2=Nc3ccccc3Oc3ccc(Cl)cc32)CC1 | inactive | –
10 | CC(C)O | inactive | –
11 | CCC1(C)NC(=O)NC1=O (configuration not stated) | inactive | –
12 | CC/C=C\CCOC(=O)C(C)C | inactive | –
13 | CCCCCCCOC(=O)CCC | inactive | –
14 | CCCCCCC | inactive | –
15 | OCCN1CCN(CCO)CC1 | inactive | –
16 | O=C1CCCc2ccccc21 | inactive | –
17 | O=C1C=CC(=O)O1 | inactive | –
18 | O=C(O)c1ccccc1Nc1cc(Cl)ccc1C(=O)O | – | 0.891% [at 15.8 µM] (inactive)
19 | CCc1cc2cc(OC)c(OC)cc2c(Cc2ccccc2)n1 | inactive | –
20 | CN1CCC[C@@H]1Cc1c[nH]c2ccc(CCS(=O)(=O)c3ccccc3)cc12 | inactive | –
21 | Cc1cc2nc(N)sc2cc1C | inactive | –
22 | CCCNC(C)C(=O)Nc1c(C)csc1C(=O)OC (configuration not stated) | inactive | –
23 | Cc1cc(NS(=O)(=O)c2ccc(N)cc2)nc(C)n1 | inactive | –
24 | CCCCCCCCCCCCCCCCOP(=O)([O-])OCC[N+](C)(C)C | inactive | –
25 | NC1=NCC2c3ccccc3Cc3ccccc3N12 (configuration not stated) | inactive | –
26 | Cc1ccc(C)c(N)c1 | inactive | –
27 | O=C1N(c2ccccc2)c2ccccc2C1(Cc1ccncc1)Cc1ccncc1 | inactive | –
